Records with an inconclusive call do not appear. Activity calls are given as the source filed them. Unless noted, the call rests on the fitted dose curve.
Columns and labels:
[1] = Nuclear factor erythroid 2-related factor 2/antioxidant responsive element (Nrf2/ARE) small molecule agonists: qHTS cell viability counter screen in human keratinocytes (AID 1919968; active means well fitted curve in the direction sought with a large enough effect in the repeat runs; an effect the other way counts as inactive or inconclusive; further: nearly all actives have a fitted effect of over 55% in size; further: potency means the concentration at half of the fitted maximal effect)
Summary of the method: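 Stably transfected HaCaT (KeratinoSens), 1,500/well. Test agents in DMSO were applied for 23 h, 37 C/5% CO2. CellTiter-Fluor was incubated 1 h before the fluorescence read.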

[2] = Nuclear factor erythroid 2-related factor 2/antioxidant responsive element (Nrf2/ARE) small molecule agonists: luciferase reporter gene qHTS assay in human keratinocytes (AID 1919969); further: nearly all actives have a fitted effect of over 35% in size; further: potency means the concentration at half of the fitted maximal effect
[3] = target: Gonadotropin-releasing hormone receptor (Homo sapiens) (UniProt P30968); assay: Human gonadotropin-releasing hormone receptor (GnRHR) small molecule agonists, calcium flux assay in GnRHR-HEK293 cells (AID 1920063); further: nearly all actives have a fitted effect of over 35% in size
Summary of the method: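 Stable human GnRHR HEK293 line. 18 h plating, then calcium dye for 1 h at 37 C. Agonist-mode compound addition from DMSO stocks; fluorescence monitored 3 min.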

[4] = target: KiSS-1 receptor (Homo sapiens) (UniProt Q969F8); assay: Human kisspeptin (KISS1R) small molecule agonists, calcium flux assay in KISS1R-HEK293 cells (AID 1920064; active means well fitted curve in the direction sought with a large enough effect in the repeat runs; an effect the other way counts as inactive or inconclusive)
Summary of the method: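 After overnight (18 h) culture at 37 C/5% CO2, human KISS1R-HEK293 cells received calcium dye for 1 h, then test compound; emission at 540 nm (excitation 480 nm) was tracked for 3 min.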

[5] = G protein-coupled receptor (GPCR) small molecule agonists, calcium flux assay: HEK293 wild type cell line counter screen (AID 1920065)
Summary of the method: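 Following 18 h incubation at 37 C/5% CO2, plates got calcium dye for 1 h; compounds, ATP or DMSO were then pinned in and fluorescence followed kinetically (480/540 nm).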

[6] = p53 small molecule agonists, cell-based qHTS assay with human liver microsomes (AID 1963577);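 further: p53 response element beta-lactamase reporter cells with liver microsomes plus NADPH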
Summary of the method: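 Steps: plate p53RE-bla cells, incubate 5 h at 37 C; add compound in DMSO; add microsomes (0.5 mg/mL final) and NADPH (0.5 mg/mL final); incubate 16 h at 37 C; add LiveBLAzer, 2 h RT; read fluorescence.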

[7] = p53 small molecule agonists, cell-based qHTS assay with rat liver microsomes (AID 1963578)
Summary of the method: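 Metabolic activation is supplied by rat liver microsomes with NADPH (each 0.5 mg/mL final). p53RE-bla cells incubate with compound 16 h at 37 C; reporter activity is measured by LiveBLAzer fluorescence.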

[8] = p53 small molecule agonists, cell-based qHTS assay with human liver microsomes: qHTS cell viability counter screen (AID 1963579); further: nearly all actives have a fitted effect of over 45% in size; further: potency means the concentration at half of the fitted maximal effect
Summary of the method: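 After the 460/530 nm beta-lactamase read, CellTiter-Glo was added to the same wells and luminescence measured after 30 min at room temperature, giving viability of p53RE-bla cells treated 16 h with compounds plus microsomes and NADPH.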

[9] = p53 small molecule agonists, cell-based qHTS assay: qHTS cell viability counter screen (AID 1963581); further: nearly all actives have a fitted effect of over 45% in size
Summary of the method: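 qHTS counter screen: 16 h compound exposure at 37 C of p53RE-bla HCT-116 cells (4,000 per well, seeded 5 h prior), cell viability by ATP luminescence.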

[10] = p53 small molecule agonists, cell-based qHTS assay (AID 1963582; active means well fitted activation curve with a large enough effect in the signal ratio in the repeat runs, not every such curve was filed as active; the % refers to the signal ratio)
Summary of the method: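 Measured: fluorescence from cleaved LiveBLAzer substrate. System: p53RE-bla cells, 16 h compound treatment at 37 C, 2 h substrate step at room temperature.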

[11] = target: 5-hydroxytryptamine receptor 2A (Homo sapiens) (UniProt P28223); assay: 5-hydroxytryptamine receptor 2A (HTR2A) small molecule antagonists, cell-based qHTS assay (AID 1963586); further: nearly all actives have a fitted effect of over 45% in size
Summary of the method: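 CHO cells stably expressing human HTR2A were plated for 18 h at 37 C, then loaded with calcium dye for 1 h. Compounds were preincubated 5 min at room temperature before DOI (4 nM solution) was added. Kinetic fluorescence was read for 3 min.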

[12] = target: 5-hydroxytryptamine receptor 2A (Homo sapiens) (UniProt P28223); assay: 5-hydroxytryptamine receptor 2A (HTR2A) small molecule agonists, cell-based qHTS assay (AID 1963587); further: nearly all actives have a fitted effect of over 30% in size
Summary of the method: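 Kinetic calcium-flux fluorescence (2 min, 1 sec intervals) after compound addition in agonist mode. HTR2A-CHO cells were cultured 18 h, then dye-loaded 1 h at 37 C.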

[13] = target: Muscarinic acetylcholine receptor M1 (Homo sapiens) (UniProt P11229); assay: Cholinergic receptor muscarinic 1 (CHRM1) small molecule antagonists, cell-based qHTS assay (AID 1963588); further: nearly all actives have a fitted effect of over 40% in size
Summary of the method: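 Compounds were tested at 15 concentrations in three independent runs. Dye-loaded CHRM1-CHO cells were exposed 5 min at room temperature before stimulation by acetylcholine added at 50nM. Intracellular calcium was read kinetically on FDSS for 3 min.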

[14] = target: Muscarinic acetylcholine receptor M1 (Homo sapiens) (UniProt P11229); assay: Cholinergic receptor muscarinic 1 (CHRM1) small molecule agonists, cell-based qHTS assay (AID 1963589); further: nearly all actives have a fitted effect of over 35% in size
Summary of the method: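 Kinetic fluorescence (1 s intervals) of calcium-sensitive dye in human M1 CHO cells after compound addition; cells pre-incubated 18 h at 37 C/5% CO2 and dye-loaded 1 h.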

[15] = cAMP Responsive Elements (CRE) small molecule agonists, cell-based qHTS assay (AID 1963590)
Summary of the method: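 Test agents in DMSO were incubated 3 h at 37 C/5% CO2 with CRE-bla HEK 293T cells seeded 18 h earlier; LiveBLAzer B/G FRET substrate was added and read after 2 h at room temperature.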

[16] = target: D(2) dopamine receptor (Homo sapiens) (UniProt P14416); assay: Dopamine D2 receptor (DRD2) small molecule agonists, cell-based qHTS assay (AID 1963594); further: nearly all actives have a fitted effect of over 35% in size
Summary of the method: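 cAMP accumulation in DRD2-HEK293 cells measured by HTRF after 1 h detection; compounds added 10 min before NKH477 (200nM […]) forskolin-analogue stimulation, 30 min at room temperature, with Ro20-1724 present at 0.1 mM final.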

[17] = target: D(2) dopamine receptor (Homo sapiens) (UniProt P14416); assay: Dopamine D2 receptor (DRD2) small molecule antagonists, cell-based qHTS assay (AID 1963595; active means well fitted inhibition curve with a large enough effect in the signal ratio in the repeat runs, with a control signal flat; the % refers to the signal ratio; further: potency means the concentration at half of the fitted maximal effect)
Summary of the method: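 DRD2-HEK293; 0.1 mM Ro20-1724; cpd 10 min RT; NKH477 200 nM + quinpirole 12 nM, 30 min RT; HTRF cAMP (cAMP-d2/anti-cAMP cryptate), 665/620 nm ratio after 1 h.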

[18] = cAMP Responsive Elements (CRE) small molecule antagonists, cell-based qHTS assay (AID 1963591; active means well fitted inhibition curve with a large enough effect in the signal ratio in the repeat runs, not every such curve was filed as active; the % refers to the signal ratio)
Summary of the method: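 Reporter line CRE-bla HEK 293T in dialyzed-FBS DMEM; cells preincubated 18 h, treated 3 h with compound plus NKH477 (0.25 uM final); LiveBLAzer FRET, 2 h RT.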

[19] = target: Beta-2 adrenergic receptor (Homo sapiens) (UniProt P07550); assay: Adrenergic beta2 receptor (ADRB2) small molecule antagonists, cell-based qHTS assay (AID 1963592); further: series mostly up to about 92 µM; nearly all actives have a fitted effect of over 50% in size
Summary of the method: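 Assay format: CHO-ADRB2 cells, 18-20hr seeding at 37C/5% CO2, then compound plus 1nM isoproterenol agonist mix for 0.5hr RT. Homogeneous time-resolved fluorescence cAMP detection after 1hr, expressed as 665/615 nm ratio.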

[20] = target: Beta-2 adrenergic receptor (Homo sapiens) (UniProt P07550); assay: Adrenergic beta2 receptor (ADRB2) small molecule agonists, cell-based qHTS assay (AID 1963593); further: potency means the concentration at half of the fitted maximal effect;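 on activation: CHO cells stably overexpressing human ADRB2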
Summary of the method: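 CHO cells stably over-expressing ADRB2 were plated overnight at 37C, then dosed with compounds plus a stimulation mix containing 100uM IBMX and 25uM Ro-20-1724 for 0.5hr at room temperature. cAMP was measured by HTRF competition, 1hr.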
On the % scale 0 is the no-effect control and ±100 the full control effect.

Sequence of Muscarinic acetylcholine receptor M1 (Homo sapiens) (P11229 whole entry, looked up): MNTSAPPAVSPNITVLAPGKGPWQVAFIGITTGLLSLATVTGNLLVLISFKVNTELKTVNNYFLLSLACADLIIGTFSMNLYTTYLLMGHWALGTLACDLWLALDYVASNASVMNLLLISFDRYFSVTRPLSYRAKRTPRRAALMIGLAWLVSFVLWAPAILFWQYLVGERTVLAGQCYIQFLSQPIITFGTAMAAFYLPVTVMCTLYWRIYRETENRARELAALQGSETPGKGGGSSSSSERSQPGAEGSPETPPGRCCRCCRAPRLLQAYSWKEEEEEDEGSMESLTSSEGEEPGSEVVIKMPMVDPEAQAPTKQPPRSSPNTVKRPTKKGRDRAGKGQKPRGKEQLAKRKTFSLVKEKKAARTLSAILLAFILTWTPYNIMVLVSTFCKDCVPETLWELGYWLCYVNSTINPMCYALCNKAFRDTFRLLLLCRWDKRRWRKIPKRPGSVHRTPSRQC
Sequence of Beta-2 adrenergic receptor (Homo sapiens) (P07550 whole entry, looked up): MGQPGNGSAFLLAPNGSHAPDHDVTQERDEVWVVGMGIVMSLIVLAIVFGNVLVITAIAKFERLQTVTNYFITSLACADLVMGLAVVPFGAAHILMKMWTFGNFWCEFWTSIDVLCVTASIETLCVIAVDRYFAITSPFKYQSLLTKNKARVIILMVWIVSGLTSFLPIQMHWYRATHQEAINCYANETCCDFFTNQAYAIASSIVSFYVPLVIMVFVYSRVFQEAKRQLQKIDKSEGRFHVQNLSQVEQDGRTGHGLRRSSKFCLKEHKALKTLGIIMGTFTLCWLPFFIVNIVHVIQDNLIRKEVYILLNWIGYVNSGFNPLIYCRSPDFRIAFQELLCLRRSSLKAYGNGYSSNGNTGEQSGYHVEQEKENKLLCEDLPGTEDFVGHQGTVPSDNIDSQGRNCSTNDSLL
Sequence of D(2) dopamine receptor (Homo sapiens) (P14416 whole entry, looked up): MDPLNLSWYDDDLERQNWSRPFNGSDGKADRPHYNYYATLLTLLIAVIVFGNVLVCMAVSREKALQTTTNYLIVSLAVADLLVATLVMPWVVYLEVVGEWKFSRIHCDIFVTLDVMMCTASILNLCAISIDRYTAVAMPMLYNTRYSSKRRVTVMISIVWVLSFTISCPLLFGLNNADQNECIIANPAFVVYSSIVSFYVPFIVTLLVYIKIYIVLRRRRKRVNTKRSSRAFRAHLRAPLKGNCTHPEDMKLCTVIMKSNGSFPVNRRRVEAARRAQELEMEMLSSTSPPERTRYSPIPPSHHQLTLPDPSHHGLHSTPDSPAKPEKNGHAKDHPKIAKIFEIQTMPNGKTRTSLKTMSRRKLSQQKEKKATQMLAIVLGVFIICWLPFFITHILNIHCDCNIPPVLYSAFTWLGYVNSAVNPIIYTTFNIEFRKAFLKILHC
Sequence of 5-hydroxytryptamine receptor 2A (Homo sapiens) (P28223 whole entry, looked up): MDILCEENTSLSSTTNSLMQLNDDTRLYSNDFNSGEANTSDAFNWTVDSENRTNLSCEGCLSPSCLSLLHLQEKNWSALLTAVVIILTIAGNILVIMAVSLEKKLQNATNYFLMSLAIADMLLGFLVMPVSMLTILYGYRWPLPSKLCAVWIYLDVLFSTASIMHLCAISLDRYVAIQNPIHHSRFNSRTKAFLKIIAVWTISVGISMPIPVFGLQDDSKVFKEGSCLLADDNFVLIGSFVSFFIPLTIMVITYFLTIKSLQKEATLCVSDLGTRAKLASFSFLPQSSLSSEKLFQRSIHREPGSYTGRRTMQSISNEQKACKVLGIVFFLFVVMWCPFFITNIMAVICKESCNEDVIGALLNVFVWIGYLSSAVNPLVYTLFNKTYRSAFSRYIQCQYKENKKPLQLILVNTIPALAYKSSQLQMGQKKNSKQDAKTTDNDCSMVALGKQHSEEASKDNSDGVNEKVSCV
Sequence of Gonadotropin-releasing hormone receptor (Homo sapiens) (P30968 whole entry, looked up): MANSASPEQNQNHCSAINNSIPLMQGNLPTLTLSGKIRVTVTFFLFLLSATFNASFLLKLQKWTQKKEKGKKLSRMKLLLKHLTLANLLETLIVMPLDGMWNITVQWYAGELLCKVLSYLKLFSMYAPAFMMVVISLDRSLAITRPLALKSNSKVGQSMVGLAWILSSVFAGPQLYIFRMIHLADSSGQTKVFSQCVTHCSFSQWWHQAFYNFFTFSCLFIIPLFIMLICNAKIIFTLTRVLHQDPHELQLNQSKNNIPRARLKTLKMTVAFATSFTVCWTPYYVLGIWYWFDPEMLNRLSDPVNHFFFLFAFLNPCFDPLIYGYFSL
Sequence of KiSS-1 receptor (Homo sapiens) (Q969F8 whole entry, looked up): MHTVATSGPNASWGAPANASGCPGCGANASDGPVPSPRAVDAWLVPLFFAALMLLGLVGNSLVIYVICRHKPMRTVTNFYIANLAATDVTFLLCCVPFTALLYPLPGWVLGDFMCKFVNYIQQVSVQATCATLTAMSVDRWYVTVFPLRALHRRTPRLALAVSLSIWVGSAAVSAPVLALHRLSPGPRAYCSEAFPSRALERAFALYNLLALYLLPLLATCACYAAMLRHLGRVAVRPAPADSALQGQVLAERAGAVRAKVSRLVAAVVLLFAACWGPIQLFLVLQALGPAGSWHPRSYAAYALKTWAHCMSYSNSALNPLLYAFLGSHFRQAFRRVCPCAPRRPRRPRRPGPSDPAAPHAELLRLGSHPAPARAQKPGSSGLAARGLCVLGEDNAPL

Cc1nc2ccccn2c(=O)c1CCN1CCC(C(=O)c2ccc(F)cc2)CC1
active: Potency [17] 0.531 µM
inactive: Potency [1] | Potency [2] | Potency [3] | outcome [4] | outcome [5] | Potency [6] | Potency [7] | Potency [8] | Potency [9] | Potency [10] | Potency [11] | Potency [12] | Potency [13] | Potency [14] | Potency [15] | Potency [16]

O=S(=O)(c1ccccc1)c1ccc(Cl)cc1
inactive: Potency [1] | Potency [2] | Potency [3] | outcome [4] | outcome [5] | Potency [6] | Potency [7] | Potency [8] | Potency [9] | Potency [10] | Potency [11] | Potency [12] | Potency [13] | Potency [14] | Potency [15] | Potency [18] | Potency [19] | Potency [16] | Potency [17]

O=C(O)c1ccc2cc(O)ccc2c1
inactive: Potency [1] | Potency [2] | Potency [3] | outcome [4] | outcome [5] | Potency [6] | Potency [7] | Potency [8] | Potency [9] | Potency [10] | Potency [11] | Potency [12] | Potency [13] | Potency [14] | Potency [19] | Potency [20] | Potency [16] | Potency [17]

CC(C)C(=O)OCc1cccc(OC(=O)[C@@H]2N3C(=O)[C@@H](NC(=O)Cc4ccccc4)[C@H]3SC2(C)C)c1
inactive: Potency [1] | Potency [2] | Potency [3] | outcome [4] | outcome [5] | Potency [6] | Potency [7] | Potency [8] | Potency [9] | Potency [10] | Potency [12] | Potency [13] | Potency [14] | Potency [15] | Potency [18] | Potency [16] | Potency [17]

Cc1ccccc1C(=O)O
inactive: Potency [1] | Potency [2] | Potency [3] | outcome [4] | outcome [5] | Potency [6] | Potency [7] | Potency [8] | Potency [9] | Potency [10] | Potency [11] | Potency [12] | Potency [14] | Potency [15] | Potency [18] | Potency [16] | Potency [17]

CC/C=C\CCOC(C)=O
inactive: Potency [1] | Potency [2] | Potency [3] | outcome [4] | outcome [5] | Potency [6] | Potency [7] | Potency [8] | Potency [9] | Potency [10] | Potency [11] | Potency [12] | Potency [13] | Potency [14] | Potency [15] | Potency [18] | Potency [19] | Potency [16] | Potency [17]

Nc1ccc(C(=O)OCCCOC(=O)c2ccc(N)cc2)cc1
inactive: Potency [1] | Potency [2] | Potency [3] | outcome [4] | outcome [5] | Potency [6] | Potency [7] | Potency [8] | Potency [9] | Potency [10] | Potency [11] | Potency [12] | Potency [13] | Potency [14] | Potency [19] | Potency [16] | Potency [17]

O=C(/C=C/c1ccccc1)OCCCc1ccccc1
inactive: Potency [1] | Potency [2] | Potency [3] | outcome [4] | outcome [5] | Potency [6] | Potency [7] | Potency [8] | Potency [9] | Potency [10] | Potency [11] | Potency [12] | Potency [13] | Potency [14] | Potency [15] | Potency [18] | Potency [19] | Potency [16]

CCCCCCCCCC#N
inactive: Potency [1] | Potency [3] | outcome [4] | outcome [5] | Potency [6] | Potency [7] | Potency [9] | Potency [10] | Potency [11] | Potency [12] | Potency [13] | Potency [15] | Potency [18] | Potency [19] | Potency [16] | Potency [17]
active: Potency [2] 68.2 µM | Potency [8] 11.4 µM

C[n+]1cc2c3c(ccc2c2ccc4cc5c(cc4c21)OCO5)OCO3
active: Potency [1] 1.64 µM | Potency [2] 1.46 µM | Potency [8] 9.73 µM | Potency [20] 9.2 µM | Potency [17] 13 µM
inactive: activity change [3] 3.58% [at 11.8 µM, hits give high values] | activation [4] 0.698% [at 15.8 µM] | activation [5] 3.71% [at 11.8 µM] | activation [6] -8.2% [at 13.5 µM] | activation [7] -6.71% [at 13.6 µM] | activity change, negative = cytotoxicity [9] -21.2% [at 13.5 µM] | activation [10] -0.417% [at 13.5 µM] | activity, negative = inhibition [11] 8.48% [at 12.7 µM] | activation [12] 10.7% [at 15.9 µM] | activity, negative = inhibition [13] -0.831% [at 12.6 µM] | activation [14] 0.0411% [at 15.8 µM]

CCCCCCCCCCCCS(=O)(=O)Cl
inactive: activity change, negative = cytotoxicity [1] -5.52% [at 19 µM] | activity, positive = activation [2] -14% [at 19 µM] | activity change [3] 1.68% [at 11.8 µM, hits give high values] | activation [4] 0.356% [at 15.8 µM] | activation [5] -1.76% [at 11.8 µM] | activation [6] 0.955% [at 13.5 µM] | activation [7] -3.11% [at 13.6 µM] | activity change, negative = cytotoxicity [8] 0.65% [at 13.5 µM] | activity change, negative = cytotoxicity [9] -1.69% [at 13.5 µM] | activation [10] -3.88% [at 13.5 µM] | activity, negative = inhibition [11] 6.87% [at 12.7 µM] | activation [12] 18.9% [at 15.9 µM] | activity, negative = inhibition [13] 0.609% [at 12.6 µM] | activation [14] 0.179% [at 15.8 µM] | activation [15] 1.16% [at 19 µM] | activity change, negative = inhibition [18] -6.5% [at 18.9 µM] | activity change, negative = inhibition [19] -6.85% [at 19 µM] | Potency [20] | activation [16] 0.808% [at 19 µM] | activity change, negative = inhibition [17] -2.33% [at 18.9 µM]

COc1cc(OC)cc(OC)c1
inactive: Potency [1] | Potency [2] | Potency [3] | outcome [4] | outcome [5] | Potency [6] | Potency [7] | Potency [8] | Potency [9] | Potency [10] | Potency [11] | Potency [12] | Potency [13] | Potency [15] | Potency [18] | Potency [19] | Potency [16] | Potency [17]
